Rows were chosen to be rich in hits. Some 7.5% of all compounds tested hit in one or more screens of this group.
FLuc modulator – inhibits or activates purified firefly luciferase, miR-21 counter-screen | purified FLuc, Km substrates, luminescence inhibition | P08659 | actives 6.9% (n = 360,000) | Potency, µM (series often up to 57.5 µM), without a hit: at the highest dose activity change, negative = inhibition, hits mostly inhibitors;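 note: plate controls were vehicle for no effect and reference inhibitor for full effect; nearly all actives have a fitted effect of over 55% in size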
Target sequence (P08659 whole entry, looked up): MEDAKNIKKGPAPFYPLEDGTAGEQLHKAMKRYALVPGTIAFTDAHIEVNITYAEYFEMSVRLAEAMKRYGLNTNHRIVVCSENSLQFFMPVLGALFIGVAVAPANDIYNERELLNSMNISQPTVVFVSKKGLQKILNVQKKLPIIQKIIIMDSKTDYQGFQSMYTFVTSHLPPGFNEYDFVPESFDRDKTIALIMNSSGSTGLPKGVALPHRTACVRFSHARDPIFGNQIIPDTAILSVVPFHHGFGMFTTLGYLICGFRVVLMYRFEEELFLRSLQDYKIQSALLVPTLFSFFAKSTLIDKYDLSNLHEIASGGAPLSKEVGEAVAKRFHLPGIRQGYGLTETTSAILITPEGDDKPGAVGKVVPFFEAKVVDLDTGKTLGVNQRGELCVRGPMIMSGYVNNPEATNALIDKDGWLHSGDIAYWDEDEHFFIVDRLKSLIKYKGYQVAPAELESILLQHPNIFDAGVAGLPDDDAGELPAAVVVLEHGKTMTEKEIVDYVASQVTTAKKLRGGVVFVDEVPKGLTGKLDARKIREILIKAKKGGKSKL
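Purified P. pyralis luciferase (10nM final) with 10uM D-luciferin and 10uM ATP (Km levels) in 50mM Tris acetate pH 7.5, 10mM Mg acetate, 0.01% Tween-20, 0.05% BSA; qHTS 6-point titration, ~60 µM downward; luminescence read.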
NPC1 prom act – activators of NPC1 promoter; Potency, µM (top dose mostly 9.22 µM), for the others: top-dose activation, hits mostly activators; AID 485313; actives 2.4% (n = 320,000); Huh7 NPC1 promoter luciferase reporter, 24 h; note: % of control where 0% means no effect; nearly all actives have a fitted effect of over 60% in size
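Luminescence read-out of NPC1 promoter-driven luciferase in stably transfected Huh7 cells; compounds delivered in DMSO and left 24 h at 37C, 5% CO2, qHTS titration format.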
Rab9 prom act – activators of Rab9 promoter; AID 485297; actives 2.8% (n = 320,000); Potency, µM (titrated, usually from 9.22 µM), without a hit: top-dose activation, negative = inhibition, actives largely listed as activators; Huh7 Rab9 promoter-luciferase reporter, luminescence, 24 h; note: % of control where 0% means no effect; nearly all actives have a fitted effect of over 60% in size
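Rab9 promoter-driven luciferase in stably transfected Huh7 cells; 1500 cells/well rested 2 h, exposed to compound in DMSO for 24 h at 37 °C, 5% CO2. Luminescence read 10 min after adding luciferase reagent at ambient temperature.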
KinaseGlo FLuc – Kinase-Glo luciferase inhibition (counter-screen); Kinase-Glo luciferase, ATP luminescence, 8 min; actives 0.28% (n = 200,000); AID 1379; Q27757; Potency, µM (series often up to 38.3 µM), without a hit: at the highest dose activity change, negative = inhibition, usual class: inhibitors; note: % is set by controls: 0 for no effect and ±100 for the full control effect; nearly all actives have a fitted effect of over 60% in size
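Light output from Kinase-Glo luciferase with luciferin and 10 uM ATP in 50 mM imidazole pH 7.2, KCl, MgCl2, Tween 20, BSA; compound pin-delivered, 8-min ambient incubation, then luminescence read.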
SMN2 splice up – enhancers of SMN2 splice variant expression | HEK293 SMN2-luciferase splicing reporter, luminescence, 30-36 h | Potency, µM (series often up to 46.1 µM), inactives show at the top dose activity change, positive = activation, actives largely listed as activators | actives 2.8% (n = 210,000); note: % of control where 0% means no effect; nearly all actives have a fitted effect of over 55% in size
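HEK293 cells carry an SMN2 […]–luciferase reporter in which exon 7 inclusion puts luciferase in frame. Cells were plated 10-12 h before compound addition, then incubated 30-36 h at 37C. ONE-Glo luminescence was read; sodium butyrate at 4.5 mM final served as control.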
ELG1 genotoxic – genotoxicity induction in ELG1-luciferase HEK293T cells. HEK293T ELG1-luciferase reporter, luminescence, 16 h. Potency, µM (top dose mostly 46 µM), for the others: top-dose activity change, positive = activation, hits mostly activators. actives 1.3% (n = 330,000); note: % of control where 0% means no effect; nearly all actives have a fitted effect of over 60% in size
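DMSO vehicle served as control against compound-treated ELG1-luciferase HEK293T cells; exposure lasted 16 hr at 37 °C and 5% CO2, followed by ONE-Glo luminescence detection after 30 min.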
An asterisk follows results filed as active; u = inconclusive; x = no result shown; [ ] = dose if it differs, or a comment. Calls come from the whole dose curve; as a rule, active = well fitted curve in the direction sought with a large enough effect; inconclusive = small, poorly fitted or top-dose-only effect, or another doubt; inactive = no such curve, though single readings can be large; an effect the other way counts as inactive or inconclusive. Potency is the fitted concentration of half-maximal effect.

SMILES	FLuc modulator	NPC1 prom act	Rab9 prom act	KinaseGlo FLuc	SMN2 splice up	ELG1 genotoxic
CC1CCN(c2oc(/C=C/c3ccc(F)cc3)nc2C#N)CC1	-10.3%	x	x	x	2.7%	x
C=CCc1c(C)nc2c(-c3ccccc3)cnn2c1N1CCOCC1	2.39µM*	2.82µM*	1.58µM*	x	x	10.3µM*
CCOC(=O)CN1C(=O)C(=O)N(Cc2ccccc2F)C1=O	1.1%	-1.4%	-0.3%	x	x	-0.1%
Cc1oc(S(=O)(=O)N2CCCC2)cc1C(=O)Nc1ccccc1	-0.5%	-1.5%	-10.3%	x	x	-6.4%
CCCC(=O)Nc1nc2ccc(OC)cc2s1	7.57µM*	0.891µM*	1.78µM*	-1.2%	10µM*	u
COc1ccc(C)cc1S(=O)(=O)N1CCN(C/C=C/c2ccccc2)CC1	0.4%	-3.3%	2.0%	x	x	-2.8%
COc1cccc(C(=O)Nc2cc(C(=O)NCCc3ccccc3)ccc2Cl)c1	-17.7%	9.2%	13.4%	-5.0%	11.2µM*	u
CCCC[C@]12Cc3cc(C#N)ccc3C(O1)c1c(cc(-c3ccccc3)oc1=O)O2	0.3%[11.5 µM]	-0.3%[1.84 µM]	-5.2%[1.84 µM]	x	x	x
CCOC(=O)N/N=C\c1cccc(OC)c1OC/C=C/c1ccccc1	9.53µM*	3.5%	8.5%	x	x	-3.9%
O=C(N/N=C/c1ccc(N2CCOCC2)s1)c1ccc(NS(=O)(=O)c2cccs2)cc1	26.9µM*	9.3%	12.1%	x	x	0.6%
CCN(CC)S(=O)(=O)c1ccc(N2CCCCC2)c(NC(=O)C2CCN(C(=O)c3ccc(F)cc3)CC2)c1	-0.6%	0.1%	15.7%	x	x	0.0%
C/C(=N\N=c1/sc2ccccc2n1C)c1ccc(N2CCOCC2)cc1	2.39µM*	-2.3%	21.0%	-2.1%	11.9%	9.0%
CC(C)COc1ccc(C(=O)Nc2ccccc2[N+](=O)[O-])cc1	u	u	u	-3.4%	15.8µM*	u
Cc1ccccc1-c1noc(-c2ccc(O)cc2)n1	4.78µM*	u	29.4%	-25.5%	u	u
O=C(OCc1cc([N+](=O)[O-])cc2c1OCOC2)c1ccc2ccccc2n1	0.3%	-5.7%	6.5%	-0.5%	5.7%	6.9%
O=C(NCCSc1ccccc1)c1cncc(Br)c1	21.3µM*	u	u	0.6%	u	14.6µM*
COc1cc(NC(=O)c2cccc3c2C(=O)N(C2CCCCC2)C3)cc(OC)c1OC	0.3%	-11.1%	-4.0%	x	-11.4%	-14.3%
NC(=O)C1CCN(C(=O)c2ccc3nc(N4CCCCC4)sc3c2)CC1	u	2.82µM*	3.16µM*	x	x	u
Cc1ccc(C(=O)NC(=S)NCC(=O)c2ccccc2)cc1	u	14.0%	24.7%	-4.3%	25.1%	4.8%
COc1ccc(OC)c(Nc2nc(-c3sc(C)nc3C)cs2)c1	u	-0.1%	1.1%	-3.5%	-17.3%	-2.4%
OC1(c2cccc(C(F)(F)F)c2)CCN(c2ccc(-c3ccccc3)nn2)CC1	-19.1%	3.16µM*	1.41µM*	-2.3%	u	14.3%
CNc1cccc2c1C(=O)c1ccccc1C2=O	9.53µM*	27.6%	u	-8.7%	u	u
CN(C)C(=O)c1c(C(F)(F)F)nn(C)c1Cl	-2.2%	-1.9%	1.5%	-2.9%	2.4%	-1.2%
COc1ccc(CNC(=O)C(c2ccco2)N(C(=O)c2ccccn2)c2ccccc2)cc1 (stereo not drawn)	6.75µM*	0.891µM*	0.891µM*	-7.3%	x	u
CC1CCN(c2ccc(NC(=O)c3cccnc3)cc2)CC1	12µM*	u	u	-3.7%	28.2µM*	11.4%
C=CCNC(=O)COc1ccc(Br)cc1Cl	16.9µM*	u	u	13.0%	u	13.7%
CCOC(=O)c1cnc2cc(F)c(F)cc2c1N1CCOCC1	0.3%	-0.8%	2.3%	x	x	-2.4%
O=C(Nc1cccc2ccccc12)c1ccccc1Cl	-11.8%	0.0%	6.5%	x	x	1.3%
CCCCCc1n[nH]c2c1CCCC2	-15.5%	0.1%	-0.4%	x	x	3.5%
